Sampled rows, rich in hits. Any-hit rate of the full collection: about 2.8%.
DRD3 antagonist: D3 dopamine receptor (human) antagonism | P35462 | D3R cells, DiscoveRx beta-arrestin luminescence, antagonist mode; stronger effect = lower value | max response, negative = inhibition, % | hit rate 2.5% among 360,000; in the data active means max response below about -50%; inconclusive means no clear call, values can overlap the other calls; further: on the % scale 0 is the no-effect control and ±100 the full control effect
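Cells expressing the human receptor were seeded at 1500 cells/well, incubated overnight at 37 degrees C in 5% CO2, then exposed to library compounds with dopamine controls for 90 minutes at 37 degrees C before luminescent detection.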
PI4K2A block: inhibitors of human PI4K2A; hit rate 0.13% among 420,000; activity change, negative = inhibition, % at 76.9 µM; purified PI4K2A, ADP-Glo luminescence, 1 h; stronger effect = lower value; Q9BTU6; in the data active means activity change below about -50%; inconclusive means mostly about -30% to -49%;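 further: -100% = wells without enzyme as full effect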
Target sequence (Q9BTU6 whole entry, looked up): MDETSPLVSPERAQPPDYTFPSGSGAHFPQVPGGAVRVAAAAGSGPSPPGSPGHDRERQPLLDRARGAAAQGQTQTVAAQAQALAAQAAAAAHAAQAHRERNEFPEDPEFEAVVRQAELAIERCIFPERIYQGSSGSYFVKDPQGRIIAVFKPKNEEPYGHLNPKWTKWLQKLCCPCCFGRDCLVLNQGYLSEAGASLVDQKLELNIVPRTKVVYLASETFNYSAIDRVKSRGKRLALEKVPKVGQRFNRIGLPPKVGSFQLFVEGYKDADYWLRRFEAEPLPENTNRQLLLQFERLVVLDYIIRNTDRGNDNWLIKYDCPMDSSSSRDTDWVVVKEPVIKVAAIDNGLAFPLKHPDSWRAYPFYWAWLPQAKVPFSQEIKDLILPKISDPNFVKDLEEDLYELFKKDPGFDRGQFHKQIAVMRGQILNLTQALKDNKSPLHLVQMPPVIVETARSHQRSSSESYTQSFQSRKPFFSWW
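ADP-Glo luminescence measured ADP generated by PI4K2A enzyme (4 ug/mL before mixing) with 1.2 mM PI substrate (pre-mix) and 300 microM ATP (pre-mix). Tris pH7.5 buffer with MgCl2, Triton X-100; 1 h reaction at ambient temperature.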
RGS4 inhibitor: human RGS4 inhibition; P49798; Transcreener GDP fluorescence polarization, RGS4-accelerated GTP hydrolysis; Potency, µM (titrated, usually from 114 µM), inactives show at the top dose activity change, negative = inhibition, most hits filed as inhibitors; hit rate 0.039% among 390,000; active means well fitted inhibition curve with a large enough effect; inconclusive means small, poorly fitted or top-dose-only effect; inactive means no such curve, though single readings can be large or run the other way; further: potency means the concentration at half of the fitted maximal effect; on the % scale 0 is the no-effect control and ±100 the full control effect; nearly all actives have a fitted effect of over 75% in size
Target sequence (P49798 whole entry, looked up): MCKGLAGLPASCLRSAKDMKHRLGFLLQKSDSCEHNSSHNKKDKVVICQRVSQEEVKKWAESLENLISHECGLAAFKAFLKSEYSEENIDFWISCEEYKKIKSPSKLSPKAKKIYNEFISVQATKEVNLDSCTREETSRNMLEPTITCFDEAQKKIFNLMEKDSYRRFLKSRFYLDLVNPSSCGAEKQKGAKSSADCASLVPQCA
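MLSMR compounds (23 nl, pin-transferred) preincubated 10 min at room temperature with a 500nM (2x) first reagent, then RGS4 at 900nM (2x) plus Transcreener GDP mix added; fluorescence polarization (620/688 nm) read before and after 90 min at 30 °C.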
Akt phos inh: inhibitors of Akt phosphorylation | Neuro2A IGF-stimulated pAkt S473 HTRF, 20 min; stronger effect = lower value | activity change, % for hits at 50 µM | hit rate 0.32% among 360,000 | AID 651550; in the data active means activity change below about -80%; inconclusive means mostly about -51% to -80%; further: on the % scale 0 is the no-effect control and ±100 the full control effect
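Single-point screen (50 µM final compound) in Neuro2A cells stimulated 20 min with 6 nM IGF at 37 deg C. After lysis, Ser473-phosphorylated Akt read by HTRF (ex 330 nm, em 615/665 nm) as the 665/615 ratio.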
LDHA block: LDHA (human) enzyme inhibition. hit rate 0.15% among 480,000. purified LDHA, NADH/diaphorase-resazurin fluorescence; stronger effect = lower value. P00338. activity change, % (values are at about 110 or 230 µM); in the data active means activity change below about -30%; inconclusive means mostly about -25% to -30%;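 further: plate controls were DMSO wells for no effect and wells without enzyme for full effect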
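LDH5 2 nM; NADH 0.06 mM, pyruvate 0.2 mM; 200 mM Tris pH 7.4, EDTA, Tween-20; 5 min RT. Detection: diaphorase 0.133 mg/mL + resazurin 37 µM, fluorescence ex540/em590 at 0 and 20 min; normalized to enzyme-free and DMSO wells.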
DRD3 agonist: activates the human D3 dopamine receptor | P35462 | D3R DiscoveRx beta-arrestin cells, luminescence, 90 min | max activation, % | hit rate 0.58% among 410,000 | AID 652048; in the data active means max activation above about 30%; further: 0% is about no effect
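Agonist mode: compounds and dopamine controls were applied to plated cells for 90 min at 37 degrees C after an overnight attachment at 1500 cells/well. Luminescent read-out followed 30 - 60 minutes at room temperature with DiscoveRx detection reagent.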
* = called active by the depositor; i = inactive; ? = inconclusive; · = not tested or not shown; ! = not active in a repeat; [ ] = remark or other dose.

SMILES | DRD3 antagonist | PI4K2A block | RGS4 inhibitor | Akt phos inh | LDHA block | DRD3 agonist
CSc1nc(SCC(N)=O)c2c3c(sc2n1)CN(C)CC3 | -54* | -13 | 26% | i | 3 | -12
COc1cc(SC)ccc1C(=O)O | · | · | · | · | 3 | ·
Cc1ccc(NCc2c(C#N)c3ccccc3n2C)cc1 | · | · | · | · | 11 | ·
CCOC(=O)CN(C(=O)CNC(=O)c1ccco1)C(C(=O)NC1CCCCC1)c1cccs1 (stereo not drawn) | 2 | -1 | -13% | i | 2 | 1
O=C1COc2ccc(C(=O)COC(=O)c3ccccc3F)cc2N1 | -51* | -2 | 0% | i | -10 | -1
O=C(NCc1cccnc1)c1cc(C2CCCN(C(=O)c3cccs3)C2)on1 (stereo not drawn) | -123* | -6 | · | i | -5 | -22
CSCC[C@H](NC(=O)c1ccc(Cl)c(S(=O)(=O)N2CCCC2)c1)c1nc2ccccc2[nH]1 | -52* | -1 | -12% | · | -9 | -15
COc1ccc(CCNCCC(c2ccccc2)c2ccccc2)cc1OC | -29 | -4 | · | i | 0 | 0
O=S1(=O)CCN(Cc2c(F)cccc2F)c2c(F)nc(N3CCOCC3)c(F)c21 | · | · | · | · | 46 | ·
Cn1cc(Cl)c(-c2n[nH]c(=S)n2-c2ccc(F)cc2)n1 | 14 | 0 | 6% | i | -6 | -1
Cc1ccc(OCCC(=O)OCC(=O)Nc2ccc(Cl)cn2)cc1 | 0 | -7 | -36% | i | 1 | 0
CCC1CCc2sc(C(=O)NCC(c3ccc(OC)cc3)N3CCCC3)cc2C1 (stereo not drawn) | -89* | 0 | -8% | i | -2 | -9
COc1cccc(C(=O)NCCS(=O)(=O)N2CCCC2)c1 | -63* | 4 | 21% | i | -11 | -5
CC(CN1CCCC1)OC(=O)c1ccc(Br)cc1 (stereo not drawn) | -67* | -4 | -23% | i | 0 | -20
COc1ccc(Cc2nc(P(=O)(OC)OC)c(NCc3cccnc3)o2)cc1 | · | · | · | · | 10 | ·
Cc1ccc(S(=O)(=O)Nc2ccc(O)c3ccccc23)c(C)c1 | -53* | ? | -12% | i | 25 | -13
CCN1CCCC1CNC(=O)C(=O)NCCc1ccc(OC)c(OC)c1 (stereo not drawn) | 9 | 1 | 12% | i | 0 | 11
CCC(=Nc1ccc(Cc2ccncc2)cc1)c1c(O)n(C)c(=O)n(C)c1=O | 4 | -2 | 49% | -121%*! | -5 | 1
O=C(O)CC1(CC(=O)Nc2ccccc2NS(=O)(=O)c2ccc(F)cc2)CCCCC1 | · | · | · | · | -2 | ·
CC(C(=O)N1CCN(c2ccccc2F)CC1)n1c(=O)c(C(F)(F)F)nc2ccccc21 (stereo not drawn) | · | · | · | · | 2 | ·
Nc1cc([N+](=O)[O-])ccc1Nc1ccc(O)cc1 | -55* | -6 | -3% | i | 8 | -6
COc1ccc(Nc2nc(N)c(C(=O)c3ccc(Cl)cc3)s2)cc1 | · | · | · | · | 1 | ·
CCN(CC)CCN(Cc1cc2cc3c(cc2[nH]c1=O)OCO3)C(=S)NCCCOC | -52* | 1 | -7% | i | -9 | -6
Cc1nc2nc(Cc3ccccc3)[nH]n2c(=O)c1Cl | 33 | 10 | 18% | -114%* | -5 | -1
NC1=NC2(CCN(Cc3ccccc3)CC2)n2c(nc3ccccc32)N1 | -75* | 2 | 5% | i | -4 | -9
SMILES | DRD3 antagonist | PI4K2A block | RGS4 inhibitor | Akt phos inh | LDHA block | DRD3 agonist
O=C1c2ccsc2SCCN1Cc1c(Cl)cccc1Cl | -61* | -6 | 153% | i | -8 | -2
COc1ccc2cc(C(=O)N3CCN(Cc4ccccc4C)CC3)c(C)nc2c1 | · | · | · | · | -16 | ·
COc1cccc(OCC(O)CN2CCC(CN3C(=O)c4cccc5cccc(c45)C3=O)CC2)c1 (stereo not drawn) | -52* | 5 | 4% | i | -14 | -13
Cc1cc(C)cc(C(=O)Nc2cccc(-c3nn4cnnc4s3)c2)c1 | · | · | · | · | 3 | ·
O=C(Nc1c(NCc2ccccc2)c2ccccc2oc1=O)c1cccc(Cl)c1 | · | · | · | · | 4 | ·
COc1ccc(C2C(C(=O)c3ccco3)=C(O)C(=O)N2CCOCCO)cc1OC (stereo not drawn) | 3 | 7 | 4% | -85%* | 14 | -6
COc1ccc(F)cc1-c1cc(C(=O)NCc2ccc(C(F)(F)F)cc2)[nH]n1 | -73* | 3 | · | i | -5 | -21
Cc1cc(C)cc(NC(=S)NCC2CCCO2)c1 (stereo not drawn) | -9 | 11 | -3% | -115%* | -2 | 1
COc1ccc(C)cc1NC(=O)CSc1nnc(COc2ccccc2)n1Cc1ccco1 | -11 | -1 | -7% | -98%* | 2 | -4
O=C(NCCCN1CCCC1)c1ccc2c(c1)N(Cc1ccc(F)cc1)C(=O)c1ccccc1S2=O (stereo not drawn) | ? | -6 | 13% | i | 2 | -15
CC(C)c1ccc(/C=C(/CC(=O)O)c2nc3ccccc3s2)cc1 | · | · | · | · | 4 | ·
Cc1cccc(C(=O)NCC(=O)NCC(c2cccs2)N2CCOCC2)c1 (stereo not drawn) | -3 | 0 | -5% | i | -1 | 3
CCCS(=O)(=O)NC(=O)C1(C)CCN(C(=O)COc2ccc(Cl)cc2Cl)C1 (stereo not drawn) | 14 | 0 | · | i | -1 | 76*
C=CCN1CCc2nc(N)sc2CC1 | 4 | -4 | i | i | 12 | 93*
COc1ccc(-c2n[nH]c(=S)n2C2CCCCC2)cc1 | -26 | -6 | -32% | i | -1 | 1
Cc1cc(F)ccc1NC(=O)CCc1ncc(-c2ccccc2)o1 | · | · | · | · | 2 | ·
COc1ccc(CC(=O)Nc2ccccc2-c2ccccc2)cc1 | · | · | · | · | -2 | ·
C[C@H](Cc1ccc(O)c(O)c1)[C@@H](C)Cc1ccc(O)c(O)c1 | · | -3 | 15µM* | · | 11 | 10
O=C(Cn1ccccc1=O)Nc1ccc(Br)cc1Br | · | · | · | · | -10 | ·
CS/C(N)=N/N=C/c1ccc([N+](=O)[O-])cc1 | -51* | 1 | ? | i | -11 | -1
COc1ccc(/C=C/c2ccccc2)cc1[C@H]1[C@@H]2C=CCC[C@@]2(C)C(=O)N1Cc1ccccc1 | -66* | -1 | -11% | i | 0 | -34
CCc1ccccc1N(C)S(=O)(=O)c1ccc2[nH]cc(C(=O)O)c(=O)c2c1 | 6 | -2 | 1% | i | -42* | 4
COc1cccc(NC(=O)c2ccccc2-c2nc(-c3ccc(Cl)cc3)no2)c1 | -7 | -5 | 15% | -109%* | -5 | 9
CCN(CC)CCn1c(NCc2ccc3c(c2)OCO3)nc2ccccc21 | -12 | -7 | 4% | i | -1 | -14
NC(=O)c1c(NC(=O)c2ccc([N+](=O)[O-])o2)sc2c1CCCC2 | -50* | -5 | 6% | i | -8 | -5
COCCN1C(=O)C(=O)/C(=C(/O)c2ccc3c(c2)OCCO3)C12C(=O)N(C)c1ccccc12 (stereo not drawn) | · | · | · | · | -1 | ·
CC(C)n1c(NCc2nc3ccccc3n2C)nc2ccccc21 | -93* | -13 | 2% | i | -8 | -11
CC(C)(C)OC(=O)NCCC(=O)NC1CCCCC1 | · | · | · | · | 2 | ·

Compound activity from PubChem.
